# This is a sample that favours compounds with a hit; in the whole collection about 10% have one here.
# 12-hLO inh: inhibitors of human 12-lipoxygenase (ALOX12). P18054. purified 12-hLO, xylenol orange hydroperoxide absorbance. Potency, µM (doses to about 57.1 µM), without a hit: at the top dose activity change, negative = inhibition, hits mostly inhibitors. 0.12% of 150,000 active. AID 1452; active means well fitted inhibition curve with a large enough effect; inconclusive means small, poorly fitted or top-dose-only effect; further: potency means the concentration at half of the fitted maximal effect; nearly all actives have a fitted effect of over 55% in size
#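 Purified human 12hLO (150 nM final) was preincubated with compounds for 15 min at room temperature in 25 mM Hepes pH 7.0, 0.01% Triton X-100, then reacted with 40 uM arachidonic acid for 30 min. Hydroperoxide was detected with ferrous iron/xylenol orange.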
# PNC assembly inh: blocks assembly of the perinucleolar compartment; PC3M PTB-GFP, PNC prevalence imaging, 16 h; active compounds read low; activity change (PNC), negative = inhibition, % at 10 µM; 3.1% of 140,000 active; AID 2417;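 active means readout at or below -70, meaning at least 70% loss of cells showing the perinucleolar compartment, a nuclear body marking cancer cells; inconclusive means readout between -30 and a set limit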;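 further: plate controls were DMSO wells for no effect and camptothecin positive control wells for full effect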
#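 PC3M cells stably expressing PTB-GFP, 750–1000 cells/well, treated 16 h at 37 °C with compound (23 nl of library stock), in duplicate. After paraformaldehyde fixation and Hoechst stain, imaged at 20x; PNC prevalence scored by image analysis.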
# LMNA splice mod: changes lamin A minigene splicing in HeLa cells; HeLa LMNA splicing GFP/RFP minigene ratio, 48 h; Potency, µM (titrated, usually from 46.1 µM), for inactives: at the top dose ratio change, negative = inhibition, usual class: inhibitors; 0.01% of 200,000 active; AID 1487; active means well fitted inhibition curve with a large enough effect in the signal ratio, with a control signal flat, not every such curve was filed as active; inconclusive means small, poorly fitted or top-dose-only effect, or effect the other way, or a change in a side signal; the % refers to the signal ratio; further: potency means the concentration at half of the fitted maximal effect
#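 Read-out is the ratio of GFP to DsRed2 object intensity, acquired by 488 nm laser-scanning cytometry on HeLa lamin A-EGFP minigene reporter cells. Compound incubation 48 hrs at 37 °C in Opti-MEM with 2% FBS; DMSO 0.5% final.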
# ALDH1A1 inh: inhibitors of human aldehyde dehydrogenase 1A1; 7.3% of 220,000 active; Potency, µM (series often up to 75.3 µM), for inactives: at the highest dose activity, negative = inhibition, actives largely listed as inhibitors; AID 1030; P00352; Purified ALDH1A1, NADH fluorescence, propionaldehyde substrate;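 further: potency means the concentration at half of the fitted maximal effect; plate controls were no enzyme wells and a reference inhibitor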
# HPGD inh: HPGD (human) dehydrogenase inhibition; Potency, µM, inactives show top-dose activity change, negative = inhibition, actives largely listed as inhibitors; 4.3% of 150,000 active; P15428; AID 894; purified HPGD, NADH fluorescence kinetic, PGE2 substrate; further: potency means the concentration at half of the fitted maximal effect
# Target sequence (P15428 whole entry, looked up): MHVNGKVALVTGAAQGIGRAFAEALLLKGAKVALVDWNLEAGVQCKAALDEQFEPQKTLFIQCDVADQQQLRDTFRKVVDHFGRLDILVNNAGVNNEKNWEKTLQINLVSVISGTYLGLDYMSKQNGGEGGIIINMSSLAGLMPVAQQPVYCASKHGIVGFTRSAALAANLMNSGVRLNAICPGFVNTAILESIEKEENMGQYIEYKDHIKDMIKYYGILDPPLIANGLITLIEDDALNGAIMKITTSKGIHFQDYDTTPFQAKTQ
#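 NADH formation kinetics: reaction with 30 uM PGE2 and 1 mM NAD+ (final), 20 nM enzyme, Tris-HCl pH 8 with Tween 20, after 15 min compound preincubation at room temperature. Fluorescence change, last versus first of five reads.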
# Numbers without * were called inactive; ? = inconclusive; nt = no result shown; [ ] = dose if it differs, or a comment. Unless noted, the call rests on the fitted dose curve; in most records, active means well fitted inhibition curve with a large enough effect (not every such curve was filed as active); inconclusive means small, poorly fitted or top-dose-only effect, or another doubt; inactive means no such curve, though single readings can be large or run the other way. Unless noted, on the % scale 0 is the no-effect control and ±100 the full control effect.
SMILES,12-hLO inh,PNC assembly inh,LMNA splice mod,ALDH1A1 inh,HPGD inh
COc1ccc(-c2ccc(SCC(=O)c3ccc(F)cc3)nn2)cc1OC,nt,nt,-29.5%[46 µM],15.8µM*,nt
COc1ccc(-n2cc(-c3ccccc3)[nH]c2=S)cc1,-3.0%,-21.4,-7.9%,-4.2%,?
O=C(CSc1nc(-c2cccs2)cc(C(F)(F)F)n1)Nc1cc(OCC(F)(F)F)cc([N+](=O)[O-])c1,-3.3%,-89.9*,?,2.5%,-0.1%
COc1ccccc1NC(=O)CSc1nnc2c3ccccc3n(C)c2n1,nt,nt,-7.6%[46 µM],nt,nt
CCCCOC(=O)/C(=C/c1cn(C)c2ccccc12)NC(=O)c1ccc(OC)cc1,3.6%,-93.3*,13.8%,6.5%,-1.4%
O=C(C1CC(c2ccccc2O)=NO1)N1CCCCC1 (stereo not drawn),-3.6%,?,8.8%,?,7.94µM*
CC(C)C(c1nnnn1C1CCCC1)N(C)C1CCCCC1 (stereo not drawn),4.1%,41.4,0.6%,28.2µM*,-4.7%
CCc1ccc(CCC(=O)Nc2nnc(C)s2)o1,3.4%,-21.8,4.2%,-11.9%,-4.8%
COc1ccccc1-n1cnnc1SCC(=O)Nc1cccc(S(=O)(=O)N2CCCCC2)c1,-4.7%,?,?,0.631µM*,-12.2%
O=C(NNS(=O)(=O)c1ccc(Cl)cc1)NC1CCCCC1,2.0%,-26.3,5.2%,-2.7%,-0.6%
Cc1occc1C(=O)NCc1cccs1,4.9%,7.3,-2.8%,5.5%,?
COc1cccc([C@@H]2Oc3ccc(Br)cc3C(=O)[C@H]2OC(=O)Nc2ccc(C)c(Br)c2)c1,nt,nt,nt,11.7%,-8.4%
COc1ccc(NC(=O)c2sc3nc(-c4cc5ccc(OC)cc5oc4=O)[nH]c(=O)c3c2C)cc1,nt,nt,20.1%[46 µM],nt,nt
CC(C)=CCC/C(C)=C/CO/N=C1/C[C@@H](O)[C@@H](O)[C@@H]2[C@@H]3C(=O)N([C@@H](C)c4ccccc4)C(=O)[C@H]3CC[C@@H]12,nt,nt,nt,-5.5%[13.5 µM],nt
Nc1nc(SCc2ccc(Cl)cc2Cl)nc2nc3c(cc12)CCCC3,1.3%,-82.6*,?,3.2%,-27.8%
Cn1cc(-c2nc3cncnc3n(Cc3ccccc3Cl)c2=O)c2ccccc21,nt,nt,?,-15.0%,nt
COC(=O)c1sccc1NC(=O)CSc1ccccc1NS(=O)(=O)c1ccc(Cl)cc1,-9.5%,-26.1,-4.7%,12.6µM*,-16.2%
CCCOc1ccc(C(=O)C(c2ccccc2)N2CCOCC2)cc1 (stereo not drawn),-4.8%,-5.7,-6.0%,12.6µM*,?
CCOC(=O)c1ccc(NC(=O)CCC(=O)OC)cc1,16.1%,20.2,-4.2%,-13.2%,-27.7%
O=C(NNC(=S)NC(=O)c1cccs1)c1ccc(NC(=O)c2ccccc2)cc1,1.4%,-26.1,?,?,-15.1%
COc1ccc(OC)c(/C=N/N=C2\SCC(=O)N2Cc2ccco2)c1,-2.2%,-3.7,-13.9%,5.01µM*,-14.9%
N[C@@H](C(=O)O)c1ccc(C(=O)O)c(C(=O)O)c1,2.6%,nt,nt,15.7%,0.5%
CCn1ncc(/C=C2/SC(=S)NC2=O)c1C,-6.1%,29.5,?,-13.0%,15.8µM*
CCCCCCCCC(=O)NCCOc1ccc(OC)cc1,-2.7%,?,5.7%,3.6%,1.5%
COc1cccc(C2=NOC(C(=O)N3CCc4ccccc4C3)C2)c1 (stereo not drawn),-1.1%,?,-11.2%,-3.1%,-27.4%
SMILES,12-hLO inh,PNC assembly inh,LMNA splice mod,ALDH1A1 inh,HPGD inh
CC(C)CC(=O)Nc1cc([N+](=O)[O-])ccc1Cl,-6.7%,-19.9,4.4%,1.7%,-8.0%
Cc1cc(/C=N/n2c(COc3ccccc3C)nc3ccccc3c2=O)c(O)c([N+](=O)[O-])c1,?,?,?,2.0%,1µM*
CC(C)c1ccc(-c2nnc(N)s2)cc1,2.2%,4.4,3.2%,2.2%,35.5µM*
CNS(=O)(=O)c1ccc(OC)c(-c2nnc3c4ccccc4c(C)nn23)c1,-0.6%,?,13.7%,?,15.8µM*
O=C(Nc1ccccc1)c1ccccc1OCC(O)CN1C(=O)c2ccccc2S1(=O)=O (stereo not drawn),-7.4%,5.7,2.1%,?,-17.1%
CCOC(=O)C1(C)Oc2ccc(S(=O)(=O)CC)cc2NC1=O (stereo not drawn),nt,nt,nt,9.2%,nt
N#Cc1c(-c2ccncc2)c2c([nH]c1=S)CCCC2,-15.2%,29.8,6.6%,?,22.4µM*
O=C(O)Cc1coc2ccc3ccccc3c12,nt,nt,nt,-5.9%,nt

# Assay outcomes: PubChem BioAssay, National Center for Advancing Translational Sciences (NCATS)
